Screening data (PubChem BioAssay)
Only some compounds are listed: those with a hit (about 21% of all), similar ones and a draw of the others.
Pf growth 48h = Primary qHTS for delayed death inhibitors of the malarial parasite plastid, 48 hour incubation; P. falciparum luciferase growth in erythrocytes, 48 h; Potency, µM (top dose mostly 28.7 µM), inactives show at the top dose activity change, negative = inhibition, usual class: inhibitors; 5.9% of 310,000 active; AID 504832, 2011; active = well fitted inhibition curve with a large enough effect; inconclusive = small, poorly fitted or top-dose-only effect, or another doubt; inactive = no such curve, though single readings can be large or run the other way; note: potency is the fitted concentration of half-maximal effect; % is set by controls: 0 for no effect and ±100 for the full control effect
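Erythrocytes infected with P. falciparum carrying an integrated firefly luciferase reporter (2% hematocrit, 0.1% parasitemia final) were exposed to compounds in RPMI 1640 with 0.5% Albumax at 37 C, 5% CO2. Growth inhibition was scored as reduced luminescence.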
Cycloheximide cs = Cycloheximide Counterscreen for Small Molecule Inhibitors of Shiga Toxin; cell reporter, cycloheximide protein synthesis inhibition counterscreen; max response, %; 12% of 300,000 active; in the data active = max response mostly above about 13%, no sharp cut-off; inactive = mostly below about 14%; note: read at 38.3 µM for the half of the compounds with a filed dose; 0% is about no effect
NS1 inh = qHTS Assay for Inhibitors of Influenza NS1 Protein Function | Potency, µM (series often up to 46.1 µM), inactives show at the highest dose activity, positive = more growth | 0.4% of 270,000 active; note: potency is the fitted concentration of half-maximal effect; actives are rising curves; nearly all actives have a fitted effect of over 50% in size
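A cell-based growth assay was used: compounds that relieve NS1-induced slow growth of budding yeast raise OD600. Assay medium was yeast nitrogen base with ammonium sulphate and -URA supplement, pH 6.0, with 2% galactose.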
Pf growth 96h = Primary qHTS for delayed death inhibitors of the malarial parasite plastid, 96 hour incubation. P. falciparum luciferase reporter growth, 96 h. Potency, µM (top dose mostly 28.7 µM), inactives show at the highest dose activity change, negative = inhibition, hits mostly inhibitors. 6.9% of 320,000 active; active = well fitted inhibition curve with a large enough effect; inconclusive = small, poorly fitted or top-dose-only effect, or another doubt; inactive = no such curve, though single readings can be large or run the other way; note: potency is the fitted concentration of half-maximal effect; % is set by controls: 0 for no effect and ±100 for the full control effect
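Delayed-death screen, second-generation endpoint: infected erythrocytes, 2% hematocrit, 0.05% parasitemia final; 96 hours at 37 C, 5% CO2; luciferase detection reagent; luminescence decrease equals reduced growth.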
Shiga toxin inh = A qHTS for Small Molecule Inhibitors of Shiga Toxin | 9.2% of 290,000 active | Vero cells, Shiga toxin protein synthesis inhibition reporter | inhibition, % at 38.7 µM | AID 2315, 2010; in the data active = inhibition mostly above about 28%, no sharp cut-off; inactive = mostly below about 43%; note: 0% is about no effect
SARS PLP yeast = qHTS of Yeast-based Assay for SARS-CoV PLP | 0.19% of 330,000 active | AID 485353, 2010 | Potency, µM (highest dose often 32.9 µM), for the others: at the top dose activity, positive = growth rescue, usual class: activators | S. cerevisiae expressing SARS-CoV PLpro, growth rescue; note: potency is the fitted concentration of half-maximal effect; 0% is about no effect; nearly all actives have a fitted effect of over 55% in size
Active calls of the source: *; ? = inconclusive; . = not tested or not shown; [ ] = remark or other dose. Unless noted, calls come from the whole dose curve.

SMILES | Pf growth 48h | Cycloheximide cs | NS1 inh | Pf growth 96h | Shiga toxin inh | SARS PLP yeast
CSc1nc(NCCOCCO)c2sc3nc(-c4ccco4)c4c(c3c2n1)CCC4 | -29% | -1 | ? | . | 21 | 1%
CN(C)S(=O)(=O)c1ccc(C(=O)Nc2nc3ccccc3[nH]2)cc1 | 209% | 36* | . | 281% | 80* | -1%
O=C(OCC(=O)N1CCCC1)c1c2c(nc3ccccc13)CCCCC2 | -6% | 3 | . | ? | 6 | -1%
CC(C(=O)Nc1ccc(S(=O)(=O)N2CCCC2)cc1)N(C)CC(=O)Nc1cccc(F)c1 (configuration not stated) | . | . | . | . | . | -8%
CCOC(=O)N1CCN(c2ccccc2OC)CC1 | 86% | 6 | 0% | 17% | 5 | -2%
CS(=O)(=O)c1cccc(S(=O)(=O)N2CCCCCC2)c1 | -23% | -3 | 3% | -1% | 5 | 4%
CS(=O)(=O)c1ccc(Cl)c(NC(=O)C2CCN(S(=O)(=O)c3cccs3)CC2)c1 | ? | . | . | ? | . | 6%
O=C(O)c1cccc(NC(=S)NC(=O)c2cccc(OCc3ccccc3)c2)c1 | 5% | 14* | -2% | 43% | 39* | 0%
Cc1cc(C)c(C)c(S(=O)(=O)Nc2ccccc2C(=O)NN2CCOCC2)c1C | . | . | . | . | . | 1%
O=S(=O)(c1ccc(OCC(O)CN2CCN(c3ccc(F)cc3)CC2)cc1)N1CCOCC1 (configuration not stated) | 0% | -1 | -1% | 9.3µM* | 1 | 3%
CC(=O)c1c(C)[nH]c(C(=O)NCCc2cccc(C)c2)c1C | 55% | 45* | -18% | . | 80* | -10%
CCCCn1c(N)c(N(CC(C)C)C(=O)C2CC(=O)N(Cc3ccco3)C2)c(=O)[nH]c1=O (configuration not stated) | 26% | 4 | 15% | ? | 7 | 3%
COC(=O)CC1C(=O)NCCN1C(=O)CSc1nc2ccccc2s1 (configuration not stated) | 8% | 1 | . | -22% | -3 | -5%
c1ccc(CNc2ccc3c(c2)ncn3C2CCCCC2)nc1 | ? | 22* | -3% | 85% | 46* | -2%
COc1ccc(OCc2nnc(SCC(=O)Nc3ccccc3F)o2)cc1 | 10% | -3 | 1% | 4% | -12 | -4%
N=c1c(C(=O)NC2CCCCC2)cc2c(=O)n3ccccc3nc2n1CCc1ccccc1 | 1.5µM* | -3 | 1% | 1.7µM* | 29 | 7%
Cn1nnnc1SCC(=O)C(C)(C)C | 5% | 0 | 1% | 45% | 19 | 0%
CC(C)c1ccc2oc(-c3ccc(NC(=O)c4ncn[nH]4)cc3)nc2c1 | ? | 49* | 5% | 1.7µM* | 86* | -11%
CCc1c(C)sc2nc(C(C)C)nc(SCC(=O)N3CCc4ccccc4C3)c12 | 12µM* | -2 | 2% | 13µM* | 12 | 5%
COc1cc(OC)c(OC)cc1CNC(=O)c1ccc(S(=O)(=O)N2CCCCC2)cc1 | 9.3µM* | . | . | 5.2µM* | . | 0%
Cc1csc(NC(=O)C2CC(=O)N(c3ccc(C)c(C)c3)C2)n1 (configuration not stated) | 11% | 1 | ? | 0% | 3 | 3%
COCCOC(=O)c1c(C)oc2ccc(OS(C)(=O)=O)cc12 | 37% | 21* | -1% | -21% | 18 | 1%
CCN1CCN(CCCNC(=O)C2c3ccccc3C(=O)N(c3ccc(OC)cc3)C2c2ccc(OC)cc2)CC1 (configuration not stated) | -24% | -2 | -4% | -19% | 23 | -3%
O=C(NNC(=O)c1ccccc1Cl)c1ccco1 | 37% | 17* | 4% | 47% | 42 | 0%
N#Cc1ccc(C(=O)Nc2cccc(S(=O)(=O)NC3=NCCC3)c2)cc1 | . | . | . | . | . | 6%
SMILES | Pf growth 48h | Cycloheximide cs | NS1 inh | Pf growth 96h | Shiga toxin inh | SARS PLP yeast
Cc1cccc(CCNS(=O)(=O)c2cc3c(cc2C)NC(=O)CO3)c1 | 17% | -2 | 14% | 9.3µM* | -7 | -3%
COc1ccc2c(c1)CC/C(=C\C=C\c1ccccc1OC)C2=O | -11% | 38* | -5% | ? | 89* | 0%
COc1ccc(C2CCCN2C(=S)Nc2ccc(C)cc2C)cc1OC (configuration not stated) | -25% | 4 | . | 39% | -3 | 10%
Cc1cccc(NC(=O)c2ccc(NC(=O)c3ccccc3Br)cc2)c1 | -13% | 20* | -2% | -19% | 37 | 2%
COC(=O)CS(=O)(=O)c1ccc2c(c1)CC(=O)N2 | 3% | -1 | 2% | 56% | 7 | 0%
CCOC(=O)c1[nH]c2ccc(F)cc2c1NC(=O)CN1CCN(C/C=C/c2ccccc2)CC1 | 9.3µM* | -6 | -7% | 5.9µM* | -16 | 3%
CC(C)OCCCN(C)C1CCN(S(=O)(=O)c2ccc(-c3cc(C(F)(F)F)no3)s2)CC1 | 12µM* | -2 | 6% | ? | -4 | 11%
O=C(c1ccc(Cl)c(S(=O)(=O)N2CCOCC2)c1)N(c1ccccn1)C1CCCCC1 | ? | -3 | . | ? | 18 | -1%
Cc1ccc(NC(=O)C23CCC(C)(C(=O)[C@H]2Br)C3(C)C)cc1 (some centres not stated) | -16% | -2 | 2% | -2% | -11 | 0%
Cc1ccc(N=C(NOCc2ccc(Cl)cc2Cl)c2nonc2N)c(C)c1 | . | -3 | 12% | 12µM* | -5 | -19%
Cc1ccc2nc(SCC(=O)c3c(N)n(C)c(=O)n(C)c3=O)[nH]c2c1 | -14% | -2 | . | -29% | 30 | -3%
Oc1ccc(C[C@H]2CNCCN2CCc2cccc3ccccc23)cc1 | 5.2µM* | . | . | 4.7µM* | . | 4%
COc1ccc(NC(=O)c2[nH]c(C)c(C(C)=O)c2C)cc1Cl | ? | 60* | -20% | -21% | 56 | -5%
Cc1nc(N2CCN(Cc3ccccc3)CC2)[nH]c(=O)c1C | 19% | -3 | -5% | 2.6µM* | -2 | 1%
Cc1ccc(S(=O)(=O)CC(=O)Nc2ccccn2)cc1 | 26% | -7 | 5% | 30% | -1 | 2%
CN(CC1CCCO1)S(=O)(=O)c1ccc(C(=O)Nc2nc(-c3ccccn3)cs2)cc1 (configuration not stated) | 12µM* | -4 | -33% | 3.3µM* | -12 | 2%
C/C(=N\NC(=O)CSc1nc(C)cc(C)n1)c1ccc([N+](=O)[O-])cc1 | 2% | -3 | 3% | 15% | -11 | 0%
CC(C)(C)OC(=O)N/N=C\C=C\c1ccc2c(c1)OCO2 | 141% | 29* | -6% | 3.7µM* | 34* | -4%
Cc1ccc(C(=O)/C=C/c2cn(CC(O)CN3CCOCC3)c3ccccc23)cc1 (configuration not stated) | ? | 30* | 9% | 12µM* | 29 | -1%
COc1ccccc1NC(=O)c1ccc(C(=O)c2ccccc2)o1 | ? | 10 | . | -26% | 27 | -1%
CC1CN(C(=O)CCS(=O)(=O)c2ccccc2)CC(C)O1 (configuration not stated) | 25% | 17 | 17% | 25% | 26 | -11%
COc1ccc(/C=N/N2CCN(c3ccccc3OC)CC2)cc1Br | 72% | 30* | -21% | -22% | . | -3%
Cn1ccc(C(=O)N/N=C/c2ccccc2[N+](=O)[O-])n1 | 93% | 40* | -2% | 81% | 100* | 0%
